The values below come from PubChem BioAssay (NCATS).

Test [1] is described as follows: qHTS profiling of the MIPE4 collection as inhibitors of Plasmodium falciparum (DD2) proliferation (AID 743345; call rule not given here). The settings on record: P. falciparum Dd2 in erythrocytes, SYBR Green DNA, 72 h; at 28.5 µM (top of the series) unless noted. In a few lines:
(§1)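 Parasite DNA was quantified by SYBR Green I fluorescence (ex 485, em 535 nm) after overnight lysis in saponin/Triton buffer at room temperature. Cultures at 0.3% parasitemia and 2.5% hematocrit were first exposed to compound for 72 h at 37 C; signals were normalised to artemisinin (0.29 uM) and vehicle wells.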
Background: In qHTS, concentration-response curves come from the screen itself.

Test [2] in a line: qHTS profiling of the MIPE4 collection as inhibitors of Plasmodium falciparum (DD2) proliferation (Rep 2) (AID 743346; call rule not given here). Conditions: P. falciparum Dd2 in erythrocytes, SYBR Green DNA, 72 h; at 28.5 µM (top of the series) unless noted. In a few lines:
as §1

Test [3] in a line: qHTS profiling of the MIPE4 collection as inhibitors of Plasmodium falciparum (HB3) proliferation (AID 743347; call rule not given here;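 also: plate controls were DMSO vehicle wells for no effect and artemisinin wells for full effect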). Conditions: P. falciparum HB3 in erythrocytes, SYBR Green DNA, 72 h; at 28.5 µM (top of the series) unless noted. In a few lines:
as §1

Test [4] in a line: High-throughput drug toxicity screening in the BPDCN cell line Gen2.2 (AID 1224824; call rule not given here;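 also: cells exposed to compounds for 48 h before reading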). The settings on record: Gen2.2 BPDCN cells; at 45.8 µM (top of the series) unless noted. Put shortly:
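Gen2.2 cells (500/well) in phenol red-free RPMI with 10% FBS were exposed to compounds for 48 h at 37 °C, 5% CO2. Viability was read by CellTiter-Glo luminescence and normalized to DMSO (100%) and 9.2 uM bortezomib (0%).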

Test [5] in a line: High-throughput drug toxicity screening in the BPDCN cell line Cal-1 (AID 1224825; call rule not given here). Conditions: Cal-1 BPDCN cell viability, qHTS; at 45.8 µM (top of the series) unless noted. In a few lines: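 Viability of the BPDCN line Cal-1 is measured as ATP-based luminescence (CellTiter-Glo) following 48 h incubation with compounds. Percent activity uses DMSO-treated wells as 100% and 9.2 uM bortezomib as 0%.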

A short description of test [6]: qHTS assay for measurement of the activity of small molecule inhibitors on Zika virus induced Caspase-3 activity in human iPSC derived neural progenitor cells (hNPCs) (AID 1224857). Also: % of control where 0% means no effect; nearly all actives have a fitted effect of over 65% in size. Put shortly: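 Human iPSC-derived neural progenitor cells pretreated 1 hr with compounds, then infected with Zika virus (2 FFU/cell) for 6 hours at 37 C. Caspase-3/7 measured by Caspase-Glo luminescence; % inhibition calculated from induction scaled to uninfected (0%) and infected (100%) wells.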

Test [7] can be described thus: qHTS assay for measurement of the activity of small molecule inhibitors on Zika virus induced Caspase-3 activity in human astrocytoma cells (AID 1224859).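 Also: plate controls were ZIKV-infected untreated cells for no effect and uninfected cells for full effect.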 In a few lines: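 SNB-19 astrocytoma cells, 250/well, pretreated 1 h with compounds, then Zika virus at 2 FFU/cell for 6 h at 37 C; Caspase-Glo 3/7 luminescence after 30 min; percent inhibition normalised to uninfected and infected controls.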

Test [8] in a line: qHTS Screen of the MIPE 4.0 Collection Against Ewings Sarcoma (RDES) (AID 1259252). Also: nearly all actives have a fitted effect of over 35% in size. Also: potency is read from the fitted curve at half-maximal effect. Put shortly: (§2)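 Measured: ATP luminescence (CellTiter-Glo) 10 min after reagent addition, following 48 h drug treatment. Relative luciferase units converted to percent activity, with no-cell wells as full and DMSO wells as zero inhibition.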
Test [9] can be described thus: qHTS Screen of the MIPE 4.0 Collection Against Ewings Sarcoma (TC71) (AID 1259253). Also: nearly all actives have a fitted effect of over 40% in size. Also: potency is read from the fitted curve at half-maximal effect. In a few lines:
as §2

Test [10] is described as follows: qHTS Screen of the MIPE 4.0 Collection Against Ewings Sarcoma (EW8) (AID 1259255). Also: nearly all actives have a fitted effect of over 35% in size. Also: potency is read from the fitted curve at half-maximal effect.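 As to viability: 100% = DMSO-treated cells and 0% = medium-only wells without cells.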 In a few lines: as §2

Results filed as inconclusive are left out. The source made the active and inactive calls. Unless noted, calls follow the shape of the dose curve; as a rule, active = well fitted inhibition curve with a large enough effect; inconclusive = small, poorly fitted or top-dose-only effect; inactive = no such curve, though single readings can be large or run the other way.

Turning to `COC(=O)[C@@H]1[C@H]2C[C@@H]3c4[nH]c5ccccc5c4CCN3C[C@@H]2CC[C@@H]1O`, the parasite growth remaining, % of DMSO control (lower = more inhibition) in test [1] came out at 93.2%. Moreover, the parasite growth, % of control (lower = inhibition) in [2] worked out at 69.1%. This molecule also registered a growth, % of control in test [3] of 66.3%. The cell viability, % of control (lower = more cytotoxic) in test [4] was determined as 24.1%. For the same molecule, in [5], the viability (% of control) was determined as 21.8%. Further, the Potency entry in test [6], in [7], in test [8], in test [9] and in [10] was “inactive” each time.
Consider `COc1cccc2c1C(=O)c1c(O)c3c(c(O)c1C2=O)C[C@@](O)(C(=O)CO)C[C@@H]3O[C@H]1C[C@H](N)[C@H](OC2CCCCO2)[C@H](C)O1` (stereo partly drawn), for which, in test [1], the parasite growth remaining, % of DMSO control (lower = more inhibition) turned out to be 7.89%. For the same molecule, the parasite growth, % of control (lower = inhibition) in test [2] is 7.8%. Besides, the growth, % of control in test [3] is 3.44%. In test [4], the cell viability, % of control (lower = more cytotoxic) amounted to 5.53%. The viability (% of control) in [5] amounted to 1.87%. Moreover, the Potency entry in [6] and in [7] was “inactive” in each case. The Potency in test [8] was 1180 nM (active); in test [9] it was 662 nM (active); in test [10], 166 nM (active).
Regarding `Cc1cc(-c2nnc3n2CCCCC3)c(C)n1-c1ccccc1`, in test [1], the parasite growth remaining, % of DMSO control (lower = more inhibition) was 36.9%. For the same molecule, the parasite growth, % of control (lower = inhibition) in test [2] was 26.6%. The molecule further yielded a growth, % of control in test [3] of 16.4%. In addition, the cell viability, % of control (lower = more cytotoxic) in [4] was 229%. Besides, the viability (% of control) in test [5] came to 98.4%. In addition, the Potency result in test [6], in [7], in [8], in [9] and in test [10] was “inactive” each time.
For `OCCN1C[C@H](O)[C@@H](O)[C@H](O)[C@@H]1CO`, the parasite growth remaining, % of DMSO control (lower = more inhibition) in test [1] is 131%. The parasite growth, % of control (lower = inhibition) in [2] came out at 85.5%. In test [3], this molecule yielded a growth, % of control of 97.8%. The cell viability, % of control (lower = more cytotoxic) in test [4] is 122%. Besides, in test [5], the viability (% of control) was 103%. In addition, the Potency entry in test [6], in test [7], in test [8], in test [9] and in [10] was “inactive” in each case.
`CCCCC(=O)O[C@]1(C(=O)CO)[C@@H](C)C[C@H]2[C@@H]3CCC4=CC(=O)C=C[C@]4(C)[C@@]3(F)[C@@H](O)C[C@@]21C`: the parasite growth remaining, % of DMSO control (lower = more inhibition) in [1] is 78.8%. In test [2], the parasite growth, % of control (lower = inhibition) worked out at 54.9%. The same molecule displayed a growth, % of control in test [3] of 22.8%. Moreover, the cell viability, % of control (lower = more cytotoxic) in [4] stood at 44%. The viability (% of control) in test [5] is 51.8%. Also, the Potency entry in test [6], in test [7], in [8], in test [9] and in test [10] was “inactive” throughout.
Regarding `CC(=O)OCC(=O)[C@@]1(O)CC[C@H]2[C@@H]3CCC4=CC(=O)CC[C@]4(C)[C@@H]3C(=O)C[C@@]21C`, the parasite growth remaining, % of DMSO control (lower = more inhibition) in test [1] was determined as 93.2%. In test [2], the parasite growth, % of control (lower = inhibition) was determined as 122%. This molecule also returned a growth, % of control in [3] of 96.5%. The cell viability, % of control (lower = more cytotoxic) in [4] was found to be 108%. In addition, the viability (% of control) in [5] came out at 111%. The Potency result in test [6], in test [7], in test [8], in test [9] and in test [10] was “inactive” each time.
For `COc1cc(OC)cc(-c2ccc3ncc4ccc(=O)n(-c5ccc(N6CCNCC6)c(C(F)(F)F)c5)c4c3c2)c1`, the parasite growth remaining, % of DMSO control (lower = more inhibition) in [1] came to 5.58%. In [2], the parasite growth, % of control (lower = inhibition) came to 18.6%. The molecule also showed a growth, % of control in [3] of 9.36%. Moreover, in test [4], the cell viability, % of control (lower = more cytotoxic) was 13.6%. Moreover, the viability (% of control) in test [5] came out at 5.34%. The Potency entry in test [6] and in test [7] was “inactive” each time. For the same molecule, the Potency is 2960 nM (active) in [8], 2640 nM (active) in test [9] and 4180 nM (active) in [10].
As to `Cn1cnc2c(F)c(Nc3ccc(Br)cc3F)c(C(=O)NOCCO)cc21`, the parasite growth remaining, % of DMSO control (lower = more inhibition) in [1] amounted to 88%. Further, the parasite growth, % of control (lower = inhibition) in [2] was 76.8%. Further, in [3], the growth, % of control is 84.6%. For the same molecule, the cell viability, % of control (lower = more cytotoxic) in test [4] is 4.85%. Also, the viability (% of control) in [5] amounted to 56.4%. Further, the Potency result in test [6], in [7], in test [9] and in test [10] was “inactive” throughout.
In the case of `O=c1c(O)c(-c2ccc(O)c(O)c2)oc2cc(O)ccc12`, the parasite growth remaining, % of DMSO control (lower = more inhibition) in [1] amounted to 8.33%. In [2], the parasite growth, % of control (lower = inhibition) worked out at 14.7%. For the same molecule, the growth, % of control in test [3] amounted to 8.07%. In addition, the cell viability, % of control (lower = more cytotoxic) in [4] was determined as 9.57%. Besides, the viability (% of control) in test [5] came out at 2.16%. For the same molecule, the Potency result in test [6] and in test [7] was “inactive” each time. In addition, the Potency was 18700 nM (active) in test [9] and 16600 nM (active) in test [10].
